DT40 TDP1 CPT = growth inhibition of DT40 Tdp1-/-;hTDP1 cells with camptothecin (screen for TDP1 inhibitors); Potency, µM (top dose mostly 46.2 µM), for the others: at the top dose activity change, negative = growth inhibition, usual class: inhibitors; chicken DT40 Tdp1-/-;hTDP1 cells + 20 nM CPT, ATP luminescence, 48 h; 420,000 compounds, 12% hits; also: potency is read from the fitted curve at half-maximal effect; nearly all actives have a fitted effect of over 55% in size
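Cell growth measured by CellTiter-Glo luminescence after a minimum 48 h, 37 C compound exposure with 20 nM CPT in Tdp1-knockout DT40 cells stably expressing hTDP1, seeded 400/well; qHTS titration format.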
VP16 counter = counter-screen for ROR gamma inhibitors: Gal4-VP16 reporter; 310,000 compounds, 3.5% hits; Potency, µM (doses to about 53.6 µM), inactives show at the top dose activity, negative = inhibition, most hits filed as inhibitors; Drosophila S2 Gal4-VP16 UAS-luciferase, luminescence, 20 h;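 also: Gal4-VP16 expression switched on by copper sulfate through the metallothionein promoter; potency is read from the fitted curve at half-maximal effect; nearly all actives have a fitted effect of over 50% in size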
ELG1 DNA repair = inhibitors of ELG1-dependent DNA repair in HEK293T cells; HEK293T ELG1-luciferase reporter, luminescence, 16 h; DNA damage induced by 5-fluorouridine; Potency, µM (doses to about 46.1 µM), for inactives: at the highest dose activity change, negative = inhibition, actives largely listed as inhibitors; 330,000 compounds, 2.3% hits; AID 504467; also: potency is read from the fitted curve at half-maximal effect; nearly all actives have a fitted effect of over 55% in size
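5-Fluorouridine DNA damage + compound/DMSO, 2,000 cells/well, 16 h, 37 °C/5% CO2. ONE-Glo, 30 min RT, luminescence. Readout = decrease in reporter signal.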
RORg inh = blocks mouse ROR gamma transcriptional activity; P51450; Drosophila S2 Gal4-RORgamma UAS-luciferase reporter, 20 h; Potency, µM (series often up to 53.6 µM), inactives show top-dose activity change, negative = inhibition, most hits filed as inhibitors; 310,000 compounds, 5.4% hits; also: potency is read from the fitted curve at half-maximal effect; nearly all actives have a fitted effect of over 60% in size
Target sequence (P51450 whole entry, looked up, the tested form may be a part): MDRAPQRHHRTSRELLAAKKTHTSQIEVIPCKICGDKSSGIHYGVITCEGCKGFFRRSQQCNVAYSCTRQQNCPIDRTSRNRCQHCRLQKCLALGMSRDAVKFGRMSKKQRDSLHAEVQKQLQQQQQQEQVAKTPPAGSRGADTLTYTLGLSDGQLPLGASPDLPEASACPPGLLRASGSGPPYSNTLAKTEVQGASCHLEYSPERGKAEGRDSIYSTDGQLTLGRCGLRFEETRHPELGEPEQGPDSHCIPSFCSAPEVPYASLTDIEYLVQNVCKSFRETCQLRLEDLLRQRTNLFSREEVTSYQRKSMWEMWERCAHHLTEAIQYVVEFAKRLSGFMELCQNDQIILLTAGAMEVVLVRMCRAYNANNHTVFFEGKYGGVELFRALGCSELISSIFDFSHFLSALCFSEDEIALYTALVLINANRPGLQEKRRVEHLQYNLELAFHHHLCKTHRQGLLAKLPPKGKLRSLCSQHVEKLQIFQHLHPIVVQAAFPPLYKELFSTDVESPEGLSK
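Drosophila Schneider cells stably carrying a metallothionein-driven Gal4 DBD–ROR gamma fusion and a UAS-Photinus luciferase reporter were exposed to compound for 1 hr, then induced with copper sulfate (700 uM final) for 20 hr at ambient temperature before luminescence reading.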
IL1B secr inh = inflammasome signaling inhibition, IL-1 beta readout; activity change, % at 57.5 µM; THP-1 LPS/ATP IL-1B secretion, AlphaLISA, 16 h; stronger effect = lower value; 360,000 compounds, 4.7% hits; in the data active = activity change below about -50%; inconclusive = mostly about -30% to -49%
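Secreted IL-1B measured by AlphaLISA bead assay after 16 h compound exposure of THP-1 cells; compounds (final up to 57.5 uM) added 1 h before LPS (250 ng/mL) and ATP (1.25 mM) stimulation; lower signal means less secretion.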
DT40 TDP1 no CPT = qHTS for Inhibitors of human tyrosyl-DNA phosphodiesterase 1 (TDP1): qHTS in cells in absence of CPT. AID 686978, 2013. Potency, µM (highest dose often 46.2 µM), for inactives: at the top dose activity change, negative = growth inhibition, actives largely listed as inhibitors. 420,000 compounds, 15% hits. DT40 Tdp1-/- hTDP1 cells, no CPT, ATP luminescence, 48 h; also: potency is read from the fitted curve at half-maximal effect; nearly all actives have a fitted effect of over 55% in size
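DT40 Tdp1-/-;hTDP1 cells, no CPT (DMSO vehicle only), 400 cells/well; compounds pin-transferred; ≥48 hr, 37 °C; CellTiter-Glo 30 min RT dark, luminescence read.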
Numbers without * were called inactive; [ ] = another dose, or the depositor's remark. Sampled rows, rich in hits. Any-hit rate of the full collection: about 21%. Unless noted, calls follow the shape of the dose curve; as a rule, active = well fitted curve in the direction sought with a large enough effect; inconclusive = small, poorly fitted or top-dose-only effect, or another doubt; inactive = no such curve, though single readings can be large; an effect the other way counts as inactive or inconclusive. % is scaled to controls: 0 for no effect and ±100 for the full control effect.

COc1cc(/C=C2\SC(=S)N(NC(=O)c3ccccc3O)C2=O)ccc1O was read as DT40 TDP1 CPT inconclusive, VP16 counter 4.7%, ELG1 DNA repair 18.2%, RORg inh -6.3%, IL1B secr inh 23.2 and DT40 TDP1 no CPT 25.9µM*.
For O=C(CSc1nc2ccc([N+](=O)[O-])cc2[nH]1)NC1CCCCCC1 the results were DT40 TDP1 CPT -15.2%, VP16 counter inconclusive, ELG1 DNA repair 16.4µM*, RORg inh inconclusive, IL1B secr inh -84.3* and DT40 TDP1 no CPT inconclusive.
COc1ccc(OCCCCc2c(C)n[nH]c2C)cc1 was read as DT40 TDP1 CPT 23.1µM*, IL1B secr inh -3.8 and DT40 TDP1 no CPT inconclusive.
For CCOC(=O)c1cccc(C(=O)Nc2nc3ccc(OC)cc3s2)n1 the results were DT40 TDP1 CPT -18.4%, VP16 counter inconclusive, ELG1 DNA repair inconclusive, RORg inh 11.2µM*, IL1B secr inh -15.1 and DT40 TDP1 no CPT inconclusive.
Screening O=C(Nc1cccc(O)c1)c1c(O)c2ccccc2[nH]c1=O returned DT40 TDP1 CPT 18.4µM*, VP16 counter -18.8%, ELG1 DNA repair inconclusive, RORg inh 5.8%, IL1B secr inh 3.1 and DT40 TDP1 no CPT inconclusive.
For CCOC(=O)c1cccc(NC(=O)CN2C(=O)C3C4C=CC(C4)C3C2=O)c1 (configuration not stated) the results were DT40 TDP1 CPT 2.2%, VP16 counter 5.7%, ELG1 DNA repair -3.6%, RORg inh 14.5%, IL1B secr inh -94.9* and DT40 TDP1 no CPT -5.0%.
`COc1ccc(Cl)cc1-c1nc(SCC(=O)N(C)C2CCS(=O)(=O)C2)n[nH]1` (configuration not stated) gave DT40 TDP1 CPT 12.4%, ELG1 DNA repair -2.3%, IL1B secr inh 4.1 and DT40 TDP1 no CPT 1.9%.
CCOC(=O)C1CCN(S(=O)(=O)c2ccc3[nH]c(=O)ccc3c2)CC1 was read as DT40 TDP1 CPT 9.8%, VP16 counter -1.4%, ELG1 DNA repair 2.3%, RORg inh -19.6%, IL1B secr inh 7.7 and DT40 TDP1 no CPT 7.6%.
`Cc1ccc2[nH]c(C(=O)N/N=C/c3ccc([N+](=O)[O-])cc3)c(C)c2c1` gave DT40 TDP1 CPT 3.66µM*, VP16 counter -3.5%, ELG1 DNA repair inconclusive, RORg inh -12.0%, IL1B secr inh -9.9 and DT40 TDP1 no CPT 4.11µM*.
For Cc1ccc(C(=O)N(CC(=O)NC2CCCCC2)c2ccccc2F)s1 the results were DT40 TDP1 CPT 2.4%, VP16 counter 1.5%, ELG1 DNA repair -8.2%, RORg inh 2.6%, IL1B secr inh 1.8 and DT40 TDP1 no CPT -32.5%.
COc1cccc(-c2nc(CS(=O)(=O)CC(=O)NC3CCCC3)c(C)o2)c1 was read as DT40 TDP1 CPT -1.0%, VP16 counter 6.7%, ELG1 DNA repair -3.7%, RORg inh 39.8%, IL1B secr inh 28.6 and DT40 TDP1 no CPT 19.6%.
Screening Cc1ccsc1/C=N/NC(=O)c1nnn(-c2nonc2N)c1CN(C)c1ccccc1 returned DT40 TDP1 CPT inconclusive, VP16 counter 3.16µM*, ELG1 DNA repair -15.2%, RORg inh 3.98µM*, IL1B secr inh -11.3 and DT40 TDP1 no CPT inconclusive.
`C[C@@H]1CN([C@@H](C)CO)C(=O)c2cc(Br)cnc2O[C@H]1CN(C)C(=O)Nc1ccccc1` gave DT40 TDP1 CPT -11.7%, IL1B secr inh -24.7 and DT40 TDP1 no CPT -19.8%.
For Cc1cc2nc3ccc(N(C)C)cc3nc2cc1N the results were DT40 TDP1 CPT inconclusive, IL1B secr inh inconclusive and DT40 TDP1 no CPT 14.6µM*.
CCN(CCCNC(=O)c1nn(-c2ccc(C)cc2)c(=O)c2c1c1ccccc1n2C)c1cccc(C)c1 was read as DT40 TDP1 CPT -26.9% and DT40 TDP1 no CPT inconclusive.
For COc1ccc(/C=C2/SC(=S)N(CCCC(=O)Nc3cccc(O)c3)C2=O)cc1 the results were DT40 TDP1 CPT inconclusive, VP16 counter 2.51µM*, ELG1 DNA repair -17.4%, RORg inh 0.316µM*, IL1B secr inh -78.9* and DT40 TDP1 no CPT inconclusive.
`Cn1c(=O)c2c(-c3ccc(Cl)cc3)n(CCc3ccccc3)cc2n(C)c1=O` gave DT40 TDP1 CPT inconclusive and DT40 TDP1 no CPT 23.1µM*.
COCCCNc1nc2c(-c3ccc(Cl)cc3)nnn2c2ccccc12 was read as DT40 TDP1 CPT 3.6%, VP16 counter -1.5%, ELG1 DNA repair 15.7%, RORg inh -6.7%, IL1B secr inh 38.9 and DT40 TDP1 no CPT -5.6%.
Cc1ccc(NC(=O)COC(=O)CCOc2ccccc2C)cc1 was read as DT40 TDP1 CPT 2.0%, VP16 counter -5.8%, ELG1 DNA repair 16.9%, RORg inh -3.1%, IL1B secr inh 11.9 and DT40 TDP1 no CPT 1.0%.
`CC1(C)OC(=O)C=C[C@@]2(C)C1C[C@@H](O)[C@]1(C)C2CC[C@@]2(C)C(c3ccoc3)OC(=O)[C@H]3O[C@]321` (some centres not stated) gave DT40 TDP1 CPT -21.9%[9.04 µM], VP16 counter -14.8%, RORg inh -13.2% and DT40 TDP1 no CPT inconclusive.
For CN(c1ccccc1)S(=O)(=O)c1cccc(C(=O)N2CCCCCC2)c1 the results were DT40 TDP1 CPT 16.4µM*, ELG1 DNA repair -4.3%, IL1B secr inh -0.7 and DT40 TDP1 no CPT 20.6µM*.
O=C(Cc1ccc(Cl)cc1Cl)Nc1ccncc1 was read as DT40 TDP1 CPT 11.6µM*, VP16 counter 5.62µM*, ELG1 DNA repair -2.2%, RORg inh inconclusive, IL1B secr inh -3.2 and DT40 TDP1 no CPT inconclusive.
`COCCn1c(CCC(=O)Nc2ccc(C)c(Cl)c2)nc2cccnc21` gave DT40 TDP1 CPT inconclusive and DT40 TDP1 no CPT -73.4%.
Screening Nc1c2c(nn1-c1ccccc1)CCC2 returned DT40 TDP1 CPT inconclusive, VP16 counter -5.4%, ELG1 DNA repair inconclusive, RORg inh -29.8%, IL1B secr inh -1.8 and DT40 TDP1 no CPT -7.6%.
`CC(OC(=O)CCc1ccccc1)C(=O)Nc1ncc(Cl)cc1Cl` (configuration not stated) gave DT40 TDP1 CPT 9.2%, VP16 counter 0.5%, ELG1 DNA repair 19.5%, RORg inh -0.5%, IL1B secr inh 2.5 and DT40 TDP1 no CPT 14.1%.
COCCNC(=S)N(CCc1c(C)[nH]c2ccc(Cl)cc12)Cc1cccnc1 was read as DT40 TDP1 CPT inconclusive, VP16 counter 6.9%, ELG1 DNA repair 3.6%, RORg inh -10.5%, IL1B secr inh inconclusive and DT40 TDP1 no CPT 20.6µM*.
